Compound activity from PubChem.
TDP1 cell CPT: DT40-hTDP1 cell growth loss with CPT; Potency, µM (series often up to 46.2 µM), without a hit: at the top dose activity change, negative = growth inhibition, hits mostly inhibitors; chicken DT40 Tdp1-/-;hTDP1 cells + 20 nM CPT, ATP luminescence, 48 h; AID 686979; 12% of 420,000 active; further: on the % scale 0 is the no-effect control and ±100 the full control effect; nearly all actives have a fitted effect of over 55% in size
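Chicken DT40 Tdp1-/- cells stably complemented with human TDP1 were seeded at 400 cells/well in medium containing 20 nM camptothecin, exposed to pin-transferred compounds, and grown at 37 °C for at least 48 hr. Viability was read as ATP luminescence.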
DT40 TDP1 no CPT: qHTS for Inhibitors of human tyrosyl-DNA phosphodiesterase 1 (TDP1): qHTS in cells in absence of CPT; DT40 Tdp1-/- hTDP1 cells, no CPT, ATP luminescence, 48 h; 15% of 420,000 active; Potency, µM (titrated, usually from 46.2 µM), for inactives: at the highest dose activity change, negative = growth inhibition, most hits filed as inhibitors; AID 686978, 2013; further: on the % scale 0 is the no-effect control and ±100 the full control effect; nearly all actives have a fitted effect of over 55% in size
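Chicken DT40 Tdp1-/- cells complemented with human TDP1, screened without camptothecin (DMSO vehicle only), 400 cells/well. Compounds pin-transferred, cells incubated at 37 °C for at least 48 hr. Growth read as ATP-dependent luminescence (CellTiter-Glo, 30 min at RT).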
GCN5L2 inh: blocks human GCN5L2 histone acetyltransferase; GCN5L2 HAT assay, ThioGlo1 CoA-SH fluorescence; Potency, µM (titrated, usually from 58.9 µM), for the others: at the top dose activity change, negative = inhibition, most hits filed as inhibitors; 0.21% of 390,000 active; AID 504327; further: on the % scale 0 is the no-effect control and ±100 the full control effect
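ThioGlo1-coupled HAT assay: 20nM GCN5L2, 70uM acetyl-CoA, 75uM H3(1-25) peptide, pH 7.5. Fluorescence read at 340/540nm at start and after 20 min at room temperature.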
VDR inh: vitamin D3 receptor (human) inhibition; P11473; VDR-SRC2-3 peptide fluorescence polarization, 2 h; Potency, µM, inactives show max response, negative = inhibition, hits mostly inhibitors; 0.93% of 400,000 active; AID 504847; further: on the % scale 0 is the no-effect control and ±100 the full control effect
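After 23 nl compound addition and a short centrifugation, plates sat for 2 hours at ambient temperature; polarization of fluorescence then indicated loss of VDR binding to peptide SRC2-3.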
TDP1 inh: blocks human tyrosyl-DNA phosphodiesterase 1 | Q9NUW8 | recombinant TDP1, AlphaScreen DNA substrate cleavage | Potency, µM (doses to about 130 µM), without a hit: at the top dose activity change, negative = inhibition, usual class: inhibitors | 0.28% of 350,000 active | AID 485290; further: on the % scale 0 is the no-effect control and ±100 the full control effect; nearly all actives have a fitted effect of over 40% in size
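Enzyme-compound mixtures sat 15 min at room temperature, followed by a 5 min reaction with 15 nM final substrate and 10 min with AlphaScreen beads. Recombinant human Tdp1 was used at 1 nM final.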
PLK1 PBD inh: blocks phosphopeptide binding to human PLK1 polo-box domain; P53350; Plk1 PBD binding of FITC phosphopeptide, fluorescence polarization; Potency, µM, without a hit: max response, negative = inhibition, actives largely listed as inhibitors; 2.8% of 360,000 active; AID 720504; further: series mostly up to about 57 µM; on the % scale 0 is the no-effect control and ±100 the full control effect; nearly all actives have a fitted effect of over 65% in size
Target sequence (P53350 whole entry, looked up, the tested form may be a part): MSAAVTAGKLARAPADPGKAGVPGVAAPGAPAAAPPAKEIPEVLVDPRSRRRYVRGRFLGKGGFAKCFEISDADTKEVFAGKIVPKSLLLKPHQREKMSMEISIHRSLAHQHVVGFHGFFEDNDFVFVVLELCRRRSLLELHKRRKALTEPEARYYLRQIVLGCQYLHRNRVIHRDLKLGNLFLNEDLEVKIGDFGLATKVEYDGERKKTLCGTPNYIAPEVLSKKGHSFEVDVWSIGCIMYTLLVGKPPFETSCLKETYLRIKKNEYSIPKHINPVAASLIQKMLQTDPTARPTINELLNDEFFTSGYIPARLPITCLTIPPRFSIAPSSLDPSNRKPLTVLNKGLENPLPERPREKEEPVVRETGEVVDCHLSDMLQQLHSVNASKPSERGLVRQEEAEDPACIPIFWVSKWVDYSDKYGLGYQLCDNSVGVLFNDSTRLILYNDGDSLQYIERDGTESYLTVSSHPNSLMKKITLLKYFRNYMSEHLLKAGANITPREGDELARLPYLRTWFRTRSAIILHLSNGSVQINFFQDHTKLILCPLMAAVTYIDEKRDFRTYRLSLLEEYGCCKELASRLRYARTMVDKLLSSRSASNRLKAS
VDR confirm: inhibits human vitamin D receptor, primary hit validation; shares compounds with VDR inh; VDR-coactivator inhibition assay, qHTS confirmation; Potency, µM, usual class: inhibitors; 89% of 840 active; AID 602199
VDR FP: confirmation of human VDR-coactivator binding inhibitors, fluorescein label; 48% of 840 active; VDR-coactivator binding, fluorescein fluorescence polarization; shares compounds with VDR inh; Potency, µM (top dose mostly 57.1 µM), without a hit: top-dose activity change, negative = inhibition, actives largely listed as inhibitors
VDR bla reporter: inhibits human VDR in beta-lactamase reporter cells | shares compounds with VDR inh | VDR beta-lactamase reporter cells, FRET ratio; cells co-treated with VDR agonist LG190178 | Potency, µM (titrated, usually from 46.1 µM), inactives show at the top dose activity change, negative = inhibition, actives largely listed as inhibitors | 23% of 840 active | AID 602202; further: on the % scale 0 is the no-effect control and ±100 the full control effect
VDR viability: cytotoxic in counter-screen for VDR inhibitors. shares compounds with VDR inh. cytotoxicity counter-screen, cell viability, qHTS. Potency, µM (highest dose often 48.3 µM), for the others: at the highest dose activity change, negative = cytotoxicity, hits mostly cytotoxic. 18% of 840 active. AID 602204;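 further: plate controls were DMSO for no effect and high-concentration cycloheximide for full effect; nearly all actives have a fitted effect of over 75% in size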
* marks the source's active call; other numbers are inactive results; ? = inconclusive; . = no result given. Shown are actives, neighbours in structure and some others; about 18% of the full set was active somewhere. The call rests on the fitted dose curve; in most records, active means well fitted curve in the direction sought with a large enough effect; inconclusive means small, poorly fitted or top-dose-only effect, or another doubt; inactive means no such curve, though single readings can be large; an effect the other way counts as inactive or inconclusive. Potency means the concentration at half of the fitted maximal effect.

SMILES	TDP1 cell CPT	DT40 TDP1 no CPT	GCN5L2 inh	VDR inh	TDP1 inh	PLK1 PBD inh	VDR confirm	VDR FP	VDR bla reporter	VDR viability
O=C(O)COc1ccc(S(=O)(=O)N2CCCC2)cc1	-17%	26%	-6%	3%	.	1%	.	.	.	.
CCC(C)(C)n1nnnc1C(c1ccc(C)cc1)N1CCCC1 (stereo unspecified)	-6%	-26%	-2%	-6%	3%	0%	.	.	.	.
CNc1ccc(Br)cc(C(=O)/C=C/c2cccc(Cl)c2Cl)c1=O	18µM*	16µM*	-5%	?	-3%	?	8.9*	-22%	23µM*	-26%
COC(=O)C1=C(C)N(Cc2ccco2)C(=O)/C1=C\c1ccc([N+](=O)[O-])cc1	16µM*	?	-8%	22µM*	0%	-27%	?	28%	-29%	?
COc1cccc(-n2c(=O)c3c(C)c(C)sc3n(CC(=O)NCc3ccc(C)cc3)c2=O)c1	-3%	1%	-1%	15%	5%	.	.	.	.	.
CC1CC(=O)Nc2ccccc2N1C(=O)Cn1cnc2ccccc2c1=O (stereo unspecified)	0%	0%	-5%	-16%	0%	0%	.	.	.	.
O=c1[nH]c(/C=C/c2ccccc2)c([N+](=O)[O-])c(=O)[nH]1	-4%	-12%	-24%	22µM*	6%	-21%	24*	?	2%	26%
COc1ccc(/C=C2/C(=O)N(c3ccccc3)N=C2C)cc1Br	?	?	-6%	50µM*	.	2.1µM*	9.5*	?	20%	4%
C=CCOc1cccc(C(=O)/C=C2/C(=O)Nc3ccccc32)c1	7.3µM*	6.5µM*	-8%	?	.	?	8.4*	8.9µM*	?	?
COc1ccc(C2c3c(oc4cc(C)cc(C)c4c3=O)C(=O)N2Cc2ccco2)cc1OC (stereo unspecified)	0%	14%	-1%	8%	2%	.	.	.	.	.
COC(=O)[C@@H](O)CC[C@@H](C)Cc1c(OC)c(OC)c(C)c(OC)c1OC	.	.	.	1%	8%	.	.	.	.	.
COC(=O)c1ccccc1NC(=O)c1cc2nc(-c3ccccc3)cc(-c3ccccc3)n2n1	.	.	-3%	10%	0%	.	.	.	.	.
O=c1c2[nH]c3ccccc3c2nc(SCc2ccccc2F)n1-c1ccc(F)cc1	?	?	-17%	0%	4%	.	.	.	.	.
O=C1/C(=C/c2cccc([N+](=O)[O-])c2)CCc2ccccc21	?	15µM*	-8%	?	8%	-15%	13*	25µM*	?	?
O=c1nc(/C=C/c2cc([N+](=O)[O-])ccc2Cl)cc(C(F)(F)F)[nH]1	?	23µM*	?	?	4%	-27%	3.2*	3.2µM*	?	-6%
CC1=NN(c2ccccc2)C(=O)/C1=C/c1ccc(Cl)cc1	-45%	?	-28%	79µM*	12%	1.9µM*	15*	?	5%	9%
